Bioassay records from PubChem BioAssay.
Sampled rows, rich in hits. Any-hit rate of the full collection: about 3.4%.
KLK7 zymogen act – proKLK7 zymogen activators, primary screen, biochemical, fluorescence intensity; purified proKLK7, EDANS-DABCYL substrate fluorescence; 100% is mature enzyme control, 0% vehicle; activation, % at 7 µM; actives 0.9% (n = 370,000);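 active means activation above the mean of all tested compounds plus 3 SD, computed per campaign excluding outliers beyond control limits, cut at about 13% in these data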
ADAM17 inh – ADAM17 inhibitors, primary screen, biochemical, QFRET | recombinant ADAM17, EDANS/DABCYL FRET peptide cleavage | Disintegrin and metalloproteinase domain-containing protein 17 (Homo sapiens), P78536 | inhibition, % at 6.95 µM | actives 0.83% (n = 370,000);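 active means inhibition above the mean of compounds lying between control limits plus 3 SD, set per campaign, cut at about 8.5% in these data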
ADAM10 inh – human ADAM10 inhibitors, primary screen, biochemical, QFRET, HTS | Disintegrin and metalloproteinase domain-containing protein 10 (Homo sapiens), O14672 | recombinant ADAM10, EDANS/DABCYL FRET peptide cleavage, 3 h | inhibition, % at 7 µM | actives 0.62% (n = 370,000) | AID 720582, 2013;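 active means inhibition above a per-campaign cutoff equal to the mean of compounds falling between control-based bounds plus 3 SD, cut at about 20% in these data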
Target sequence (O14672 214-748 limits assumed): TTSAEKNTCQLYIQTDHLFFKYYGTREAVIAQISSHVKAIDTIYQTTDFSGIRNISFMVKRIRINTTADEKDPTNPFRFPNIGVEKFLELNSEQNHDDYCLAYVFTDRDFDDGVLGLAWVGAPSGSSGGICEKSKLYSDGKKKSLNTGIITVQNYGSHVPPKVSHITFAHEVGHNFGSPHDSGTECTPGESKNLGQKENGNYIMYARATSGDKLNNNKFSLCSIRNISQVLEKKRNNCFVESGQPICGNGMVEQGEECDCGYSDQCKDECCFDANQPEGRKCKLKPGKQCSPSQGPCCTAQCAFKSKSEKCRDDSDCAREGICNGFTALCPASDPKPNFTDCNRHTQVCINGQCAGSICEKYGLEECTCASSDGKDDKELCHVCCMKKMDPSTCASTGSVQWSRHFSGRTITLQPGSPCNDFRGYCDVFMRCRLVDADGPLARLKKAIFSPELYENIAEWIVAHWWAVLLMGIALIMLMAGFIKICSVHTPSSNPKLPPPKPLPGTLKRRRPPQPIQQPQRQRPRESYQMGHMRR
NRP1-CendR mod – modulators of CendR peptide binding to NRP-1, primary screen, biochemical, fluorescence polarization, uHTS; Neuropilin-1 (Homo sapiens), O14786; FAM-RPARPAR peptide binding to NRP-1; inhibition, % at 25 µM; actives 0.85% (n = 360,000); AID 602438, 2012;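 active means inhibition or corrected inhibition above about 18%, plus a signal ratio from 0.5 to 1.5, limit read from the data, passing the limit was not always enough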
sPLA2-III inh – human group III sPLA2 inhibitors, primary screen, biochemical, QFRET, BODIPY PC-A2 liposome substrate. Group 3 secretory phospholipase A2 (Homo sapiens), Q9NZ20. QFRET BODIPY PC-A2 liposome hydrolysis, fluorescence. inhibition, % at 12.2 µM. actives 0.56% (n = 370,000);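 active means inhibition above mean plus 3 SD of compounds lying within the high and low control bounds, cut at about 19% in these data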
Each line names hits and unclear results; the compound was inactive in the other large screens; ! = repeats disagree.

CC(C)(C)OC(=O)NCCCCCNC(=O)c1[nH]cnc1C(=O)N[C@@H](CCCCNC(=O)OC(C)(C)C)C(=O)OC(C)(C)C	none (no result: KLK7 zymogen act, ADAM17 inh, ADAM10 inh, sPLA2-III inh)
Cc1csc(NC(C)c2nc3cc(C(F)(F)F)ccc3n2CCCO)n1 (stereo unspecified)	NRP1-CendR mod 35
O=[N+]([O-])c1ccc(Sc2ccncn2)c([N+](=O)[O-])c1	none
N#Cc1ccc(NC(=O)OC2CC3CC2[C@H]2CCCCN2[C@H]3Cc2ccccc2)cc1 (stereo partly specified)	none (no result: NRP1-CendR mod)
CCCCCc1cc(=O)oc2c(C(CCN3CCCCC3)c3ccc(OC)cc3)c(OC)cc(OC)c12 (stereo unspecified)	NRP1-CendR mod 26.4
OC(CCc1ccncc1)COc1ccccc1 (stereo unspecified)	NRP1-CendR mod 20.5
Nc1[nH]c(C(=O)c2ccccc2)c(-c2ccc(Br)cc2)c1C(=O)N1CCN(CCO)CC1	none (no result: KLK7 zymogen act, NRP1-CendR mod)
COc1ccc(NC(=O)CSc2nc(C)cc(=O)[nH]2)cc1OC	none (no result: NRP1-CendR mod)
Cc1cc(C)n(CC2CC(=O)N(c3ccccc3)C2=O)n1 (stereo unspecified)	NRP1-CendR mod 29
COC(=O)C1=C(C(=O)OC)[C@@H]2N(C)c3ccc(OC)cc3[C@@]23C[C@@H](C(=O)OC)N(C(=O)CC(C)C)C3=N1	NRP1-CendR mod 26
CCc1cc(C(=O)OC)c(NC(=O)CN2CCN(C(=O)c3ccco3)CC2)s1	NRP1-CendR mod 26
NNc1ccc([N+](=O)[O-])c2[nH][nH]c(=O)c12	NRP1-CendR mod 29
COc1cccc(C2/C(=C(/O)c3ccccc3)C(=O)C(=O)N2CCCC(=O)O)c1 (stereo unspecified)	NRP1-CendR mod 29.4
Fc1ccc(Cn2c(SCc3ccc(F)c(F)c3)nnc2C(F)(F)F)cc1	none
COc1ccc(C2CC(=O)C(c3cccc(Cl)c3)=CN2Cc2ccccc2)cc1 (stereo unspecified)	none (no result: NRP1-CendR mod)
Oc1c(CN2CCOCC2)cc(CN2CCOCC2)cc1CN1CCOCC1	NRP1-CendR mod 29
CC(=O)N1c2ccccc2C(=O)NCC1C(=O)NC(C)(C)C (stereo unspecified)	none (no result: NRP1-CendR mod)
Fc1ccc(-c2cc(C(F)(F)F)nc(NCc3cccs3)n2)cc1	NRP1-CendR mod 30
O=C(O)c1ccc(NC2=C/C(=N/S(=O)(=O)c3cccs3)c3ccccc3C2=O)cc1	NRP1-CendR mod 42
O=C(/C=C/c1ccc(-c2ccccc2[N+](=O)[O-])o1)c1ccco1	NRP1-CendR mod 28
Cc1cc(NC(=O)CCC(=O)N(c2ccccc2)C(C(=O)NC2CCCC2)c2cccs2)no1 (stereo unspecified)	NRP1-CendR mod 20
O=S1(=O)CCOC[C@H](Cc2ccccc2)N1Cc1ccccc1	none
COc1ccc(S(=O)(=O)Nc2ccccc2C(=O)NC2CC2)cc1NC(C)=O	NRP1-CendR mod 28
CCc1ccc[n+](-c2[nH]c(=O)sc2/C=N/NC([S-])=Nc2ccccc2)c1	none
Cc1ccc(-n2c3nc(=O)[nH]c(=O)c-3cc3cc([N+](=O)[O-])ccc32)cc1	sPLA2-III inh 28
Cc1nn(-c2ccccc2)c2sc(C(=O)NC3CCCCCC3)cc12	none (no result: NRP1-CendR mod)
CCCNc1cc(C)c(C#N)c2nc3ccccc3n12	none
Cc1cc(NC(=O)CCC(=O)N(c2cccc(F)c2)C(C(=O)NC2CCCC2)c2ccccc2)no1 (stereo unspecified)	NRP1-CendR mod 26
COC(=O)[C@]12C[C@H](CC(=O)NCC34CC5CC(CC(C5)C3)C4)C(=O)N(Cc3ccc(Cl)cc3Cl)C1=C[C@H](C(C)C)O[C@@H]2C1CC1	none (no result: NRP1-CendR mod)
COc1ccccc1C1C2=C(CCCC2=O)N(CC(=O)O)C2=C1C(=O)CCC2	none
COC(=O)c1ccc(NC(=O)Nc2ccc(F)cc2)cc1	NRP1-CendR mod 26
C#CCNC(=O)C[C@H]1C[C@@]2(C(=O)OC)C(=C[C@H](COCc3ccccc3)O[C@@H]2C)N(CCc2ccc(OC)c(OC)c2)C1=O	none (no result: NRP1-CendR mod)
Oc1ccc(C2C=C(c3ccc(F)cc3)Nc3ncnn32)cc1 (stereo unspecified)	KLK7 zymogen act 27
C=CCn1c(CCNC(=O)c2ccc(Cl)c(Cl)c2)nnc1SCCOc1ccc(OC)cc1	NRP1-CendR mod 26 (no result: KLK7 zymogen act, ADAM17 inh, ADAM10 inh, sPLA2-III inh)
COc1cc(NC(=O)C/C(C)=N/NC(=O)c2ccccn2)c(OC)cc1Cl	NRP1-CendR mod 23
COc1ccccc1Nc1nn2c(=O)c3ccc(C(=O)N4CCC(C)CC4)cc3nc2s1	NRP1-CendR mod 25
CCCCC1=CC2=C(c3ccco3)C(=O)C(C)(OC(=O)c3ccc(OC)cc3)C(=O)C2=CN1CCOC (stereo unspecified)	NRP1-CendR mod 28
NS(=O)(=O)c1ccc(NC(=O)/C=C/c2ccc3c(c2)OCO3)cc1	none
Cc1nnc(SCC(=O)Nc2cccc(S(=O)(=O)N3CCCCC3)c2)s1	none
O=C(NCC1COCCO1)C1CCN(S(=O)(=O)c2cccs2)CC1 (stereo unspecified)	none (no result: NRP1-CendR mod)
CC(C)NC(=O)N[C@H]1C[C@@H]2O[C@H](CO)CC[C@@H]2O[C@@H]1CCc1ccc(-c2ccccc2F)cc1	none (no result: NRP1-CendR mod)
Cc1cc(C)c[n+](-c2[nH]c(=O)sc2/C=N/NC([S-])=Nc2ccccc2)c1	NRP1-CendR mod 47
CCN1C(=O)c2cccc3c(S(=O)(=O)Nc4ccccc4)ccc1c23	none (no result: KLK7 zymogen act, ADAM17 inh, ADAM10 inh, sPLA2-III inh)
COc1ccc2c(c1)CCCN2C(=O)C1CCCN(S(=O)(=O)c2c(C(C)C)cc(C(C)C)cc2C(C)C)C1 (stereo unspecified)	none (no result: NRP1-CendR mod)
O=c1ccn([C@@H]2O[C@H](CNCc3ccc(-c4cc(C(F)(F)F)ccc4Cl)o3)[C@@H](O)[C@H]2O)c(=O)[nH]1	none
c1ccc(C2=NN(c3ccccc3)CC2)cc1	none
COC(=O)C[C@H]1CC[C@H]2[C@H](COc3ccc(NC(=O)c4cccs4)cc3C(=O)N2C)O1	none (no result: NRP1-CendR mod)
Cc1cccc(N2CCN(S(=O)(=O)c3ccc(Cl)nc3)CC2C)c1 (stereo unspecified)	NRP1-CendR mod 27
Cc1ccc(S(=O)(=O)N2C(N)=C(C(=O)NCc3ccc(Br)cc3)C(c3ccc(Cl)cc3)C2C(=O)c2ccccc2)cc1 (stereo unspecified)	none (no result: KLK7 zymogen act, NRP1-CendR mod)
COCCN1C=C2C(=O)C(C)(OC(=O)C3CCCC3)C(=O)C(c3ccccc3)=C2C=C1CCCC(=O)OC (stereo unspecified)	NRP1-CendR mod 26
Oc1cc(O)c(CN2CCOCC2)cc1CN1CCOCC1	none
COc1ccc(CC(=O)OCC(=O)c2ccc(OC)cc2)cc1	none
CCCc1c(C(=O)N/N=C(\C)c2ccccc2O)nnn1-c1nonc1N	none
Cc1ccc2c(c1)C(c1ccncc1)=NNC(c1ccc(F)cc1)=N2	NRP1-CendR mod 36
COc1cccc(NC(=S)NNC(=O)Cn2nc([N+](=O)[O-])cc2C)c1	NRP1-CendR mod 29.7
COc1cc2c(C#N)c(N3CCCC3)nc(N)c2c(N)n1	NRP1-CendR mod 30!
O=S1(=O)N[C@H](Cc2ccccc2)COc2cccc(F)c21	none (no result: NRP1-CendR mod)
